Results on eleven compounds are retold here after PubChem BioAssay (EPA / NIEHS).

Structures are written as SMILES. Several values for one entry are separate records, joined by “and”; a condition that tells them apart may be missing. Equal values may be shown once. Records with an inconclusive call do not appear. The source holds several records for some structures; these can differ, active in one and inactive in another. Activity calls are given as the source filed them. How the source made its calls, unless noted: active means hit-call score of the fitted dose curve at least 0.9, where 1 is the maximum; inactive means score below 0.9.

The target in experiment [1] is human RAR-related Orphan Receptor gamma (RORg), RORC (gene 6097) (UniProt P51449). Kind of experiment: ATG_RORg_TRANS: Attagene TRANS-FACTORIAL HepG2 Assay for human RAR-related Orphan Receptor gamma (RORg) (AID 2283011; active means hit-call score of the fitted dose curve at least 0.9, where 1 is the maximum). The gist of the method: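 Reporter transcripts from a transfected RORg-GAL4 chimera in HepG2 cells were quantified 24 h after dosing by RT-PCR, 6-FAM labelling, HpaI digestion and capillary electrophoresis; increases over DMSO baseline were fitted.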
Chain of human RAR-related Orphan Receptor gamma (RORg), RORC (gene 6097) (P51449 whole entry, looked up, the tested form may be a part): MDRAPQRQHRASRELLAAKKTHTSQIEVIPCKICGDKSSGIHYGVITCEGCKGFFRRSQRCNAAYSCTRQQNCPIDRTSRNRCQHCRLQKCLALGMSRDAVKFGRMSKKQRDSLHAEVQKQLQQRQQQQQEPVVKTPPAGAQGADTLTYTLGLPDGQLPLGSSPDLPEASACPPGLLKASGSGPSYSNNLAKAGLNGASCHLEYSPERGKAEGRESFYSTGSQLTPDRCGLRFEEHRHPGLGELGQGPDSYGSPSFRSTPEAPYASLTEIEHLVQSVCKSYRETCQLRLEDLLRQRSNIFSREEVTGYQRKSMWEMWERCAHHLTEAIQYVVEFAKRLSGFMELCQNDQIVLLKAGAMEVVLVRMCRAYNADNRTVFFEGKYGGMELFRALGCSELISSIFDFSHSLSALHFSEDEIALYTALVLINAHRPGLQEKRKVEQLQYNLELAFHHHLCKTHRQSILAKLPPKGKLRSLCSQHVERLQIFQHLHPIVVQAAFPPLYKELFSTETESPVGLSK

Experiment [2] concerns the target Retinoic acid receptor RXR-alpha (Homo sapiens) (UniProt P19793). Kind of experiment: ATG_RXRa_TRANS: Attagene TRANS-FACTORIAL HepG2 Assay for human Retinoid X Receptor alpha (RXRa) (AID 2283012; active means hit-call score of the fitted dose curve at least 0.9, where 1 is the maximum). The gist of the method:
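Measures exogenous chimeric NR-GAL4 activity in transfected HepG2 liver cells after 24 h of dosing. Induced reporter mRNA was detected by RT-PCR with capillary electrophoresis, and gain of signal was analysed against DMSO.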

For experiment [3], the target named is human Retinoid X Receptor beta (RXRb), RXRB (gene 6257) (UniProt P28702). Kind of experiment: ATG_RXRb_TRANS: Attagene TRANS-FACTORIAL HepG2 Assay for human Retinoid X Receptor beta (RXRb) (AID 2283013; active means hit-call score of the fitted dose curve at least 0.9, where 1 is the maximum). The gist of the method:
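Chimeric receptor-Gal4 activity was assessed in transiently transfected human HepG2 cells after 24 h exposure. Transcripts from GAL4-UAS reporters were quantified by fluorescent RT-PCR and capillary electrophoresis, with DMSO as negative control and baseline.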

Read-out in experiment [4]: E-selectin (Homo sapiens) (UniProt P16581)
Put plainly: BSK_3C_Eselectin: BioMAP Diversity Plus: 3C Assay for Eselectin Biomarker Activity (AID 2283015).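 On outcome: cell surface E-selectin protein quantified by ELISA 24 h after dosing.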 As to conditions: primary human endothelial cells (HUVEC); actives raise or lower the signal. The gist of the method: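 E-selectin ELISA readout, fitted bidirectionally relative to DMSO, taken 24 h post-dosing in HUVEC cultures of the 3C system. Overt cytotoxicity tracked with sulforhodamine B staining of parallel wells.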

Read-out in experiment [5]: Interleukin-1 alpha (IL1a), IL1A (gene 3552)
Put plainly: BSK_BE3C_IL1a: BioMAP Diversity Plus: BE3C Assay for Interleukin-1 alpha (IL1a) Biomarker Activity (AID 2283016). As to conditions: primary human bronchial epithelial cells; actives raise or lower the signal. The gist of the method: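 Signal from IL-1a ELISA, taken 24 h after chemical dosing of human bronchial epithelial cells, is compared with DMSO as baseline using bidirectional curve fitting.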

Read-out in experiment [6]: Monocyte Chemoattractant Protein-1 (MCP1), CCL2 (gene 6347)
Kind of experiment: BSK_3C_MCP1: BioMAP Diversity Plus: 3C Assay for Monocyte Chemoattractant Protein-1 (MCP1) Biomarker Activity (AID 2283017). The settings on record: primary human endothelial cells (HUVEC); actives raise or lower the signal. The gist of the method:
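MCP-1 was measured by ELISA 24 h after dosing in primary HUVEC 3C cultures and fitted in both directions relative to DMSO; cytotoxicity was checked by SRB total-protein staining in parallel wells.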

Read-out in experiment [7]: Monocyte Chemoattractant Protein-1 (MCP1), CCL2 (gene 6347)
Kind of experiment: BSK_4H_MCP1: BioMAP Diversity Plus: 4H Assay for Monocyte Chemoattractant Protein-1 (MCP1) Biomarker Activity (AID 2283018). As to conditions: primary human endothelial cells (HUVEC); actives raise or lower the signal. The gist of the method:
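Endothelial cells from umbilical vein were treated with test chemical, then after 24 h MCP-1 levels were quantified by ELISA; endpoint values came from bidirectional fitting with DMSO as baseline of activity.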

Read-out in experiment [8]: Interleukin-8 (IL8), CXCL8 (gene 3576)
Put plainly: BSK_3C_IL8: BioMAP Diversity Plus: 3C Assay for Interleukin-8 (IL8) Biomarker Activity (AID 2283020). The settings on record: primary human endothelial cells (HUVEC); actives raise or lower the signal. The gist of the method:
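Endothelial primary cells of human umbilical vein origin are dosed with chemical; after 24 h the IL-8 biomarker is measured by ELISA, and concentration–response is fitted in both directions versus DMSO.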

Experiment [9] in a line: BSK_3C_SRB: Viability Assessment in the BioMAP Diversity Plus: 3C Assay (AID 2283023).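 Further: fitted both ways against DMSO so a hit may be signal rise or drop.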 As to conditions: primary human endothelial cells (HUVEC). A digest of the protocol: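 Cytotoxicity readout in parallel HUVEC 3C cultures: after 24 h compound exposure, cells fixed with 10% TCA, stained with 0.1% SRB and read at 560 nm. Gain or loss relative to DMSO fitted.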
Read-out in experiment [10]: Matrix Metallopeptidase 1 (MMP1), MMP1 (gene 4312)
Put plainly: BSK_BE3C_MMP1: BioMAP Diversity Plus: BE3C Assay for Matrix Metallopeptidase 1 (MMP1) Biomarker Activity (AID 2283024). As to conditions: primary human bronchial epithelial cells; actives raise or lower the signal. The gist of the method: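 MMP1 signal, measured by ELISA after a 24 h chemical exposure of human primary bronchial epithelial cells, is analysed with bidirectional fitting using DMSO as negative control.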

Experiment [11] in a line: BSK_4H_SRB: Viability Assessment in the BioMAP Diversity Plus: 4H Assay (AID 2283027).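 Further: cells exposed to compound for 24 h before staining.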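 On AC50: curves fitted both ways versus DMSO so AC50 may be loss or gain.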 The settings on record: primary human endothelial cells (HUVEC). A digest of the protocol:
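Cytotoxicity read-out in primary human endothelial cells: after 24 h compound exposure, cells were TCA-fixed (10%), stained with 0.1% SRB and absorbance taken at 560 nm. Values fitted in both directions relative to DMSO.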

Experiment [12] in a line: BSK_BE3C_SRB: Viability Assessment in the BioMAP Diversity Plus: BE3C Assay (AID 2283028).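 On AC50: fitted both ways so AC50 may mark signal gain or loss versus DMSO.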 The settings on record: primary human bronchial epithelial cells. The gist of the method: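 Cytotoxicity read-out: SRB (0.1%) staining of TCA-fixed (10%) human lung bronchial epithelial cells, absorbance 560 nm, 24 h post-dosing. Curves fitted both directions relative to DMSO.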

Read-out in experiment [13]: Thrombomodulin, THBD (gene 7056)
Put plainly: BSK_3C_Thrombomodulin: BioMAP Diversity Plus: 3C Assay for Thrombomodulin Biomarker Activity (AID 2283029). As to conditions: primary human endothelial cells (HUVEC); actives raise or lower the signal. The gist of the method: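 Endothelial cells from umbilical vein are dosed with test chemical and incubated 24 h. Thrombomodulin is then quantified by ELISA, with DMSO serving as negative control and activity baseline.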

Read-out in experiment [14]: Urokinase-type plasminogen activator receptor (uPAR), PLAUR (gene 5329)
Put plainly: BSK_4H_uPAR: BioMAP Diversity Plus: 4H Assay for Urokinase-type plasminogen activator receptor (uPAR) Biomarker Activity (AID 2283030). The settings on record: primary human endothelial cells (HUVEC); actives raise or lower the signal. The gist of the method:
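uPAR level read by ELISA on HUVEC cultures (BioMAP 4H) 24 h post-dosing, analyzed for gain or loss relative to DMSO. Parallel SRB staining assessed overt cytotoxicity.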

The target in experiment [15] is human Thyroid Receptor alpha (THRa1), THRA (gene 7067) (UniProt P10827). Put plainly: ATG_THRa1_TRANS: Attagene TRANS-FACTORIAL HepG2 Assay for human Thyroid Receptor alpha (THRa1) (AID 2283014; active means hit-call score of the fitted dose curve at least 0.9, where 1 is the maximum). The gist of the method: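 Transcripts from GAL4-UAS-driven reporters, measured after 24 h compound exposure by RT-PCR plus capillary electrophoresis of 6-FAM-labeled fragments, were fitted for gain of signal relative to DMSO. Cells: transiently transfected HepG2 expressing NR-Gal4 chimeras.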
Chain of human Thyroid Receptor alpha (THRa1), THRA (gene 7067) (P10827 whole entry, looked up, the tested form may be a part): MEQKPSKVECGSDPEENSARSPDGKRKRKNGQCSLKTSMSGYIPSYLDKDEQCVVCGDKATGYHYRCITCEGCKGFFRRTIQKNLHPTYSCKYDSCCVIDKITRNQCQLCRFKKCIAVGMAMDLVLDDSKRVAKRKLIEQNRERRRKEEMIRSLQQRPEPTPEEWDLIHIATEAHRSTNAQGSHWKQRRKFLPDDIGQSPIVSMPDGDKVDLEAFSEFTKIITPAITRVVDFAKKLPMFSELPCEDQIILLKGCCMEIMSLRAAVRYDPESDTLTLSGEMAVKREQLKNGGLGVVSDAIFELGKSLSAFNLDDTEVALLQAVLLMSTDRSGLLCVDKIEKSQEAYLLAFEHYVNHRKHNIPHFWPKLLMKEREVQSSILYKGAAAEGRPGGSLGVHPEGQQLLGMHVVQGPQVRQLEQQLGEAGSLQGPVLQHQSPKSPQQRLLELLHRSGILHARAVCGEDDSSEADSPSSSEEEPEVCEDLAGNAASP

Experiment [16] concerns the target human Vitamin D Receptor (VDR), VDR (gene 7421) (UniProt P11473). Kind of experiment: ATG_VDR_TRANS: Attagene TRANS-FACTORIAL HepG2 Assay for human Vitamin D Receptor (VDR) (AID 2283022; active means hit-call score of the fitted dose curve at least 0.9, where 1 is the maximum). The gist of the method: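 Transactivation by an exogenous VDR-Gal4 chimera in transiently transfected HepG2 cells was measured as reporter transcript level 24 hours after chemical treatment. RT-PCR products were analysed by capillary electrophoresis and fitted in the positive direction relative to DMSO.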

Experiment [17] is described as follows: BSK_3C_Vis: BioMAP Diversity Plus: 3C Assay for Morphology Visualization (AID 2283025).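 Further: fitted both ways so gain or loss versus DMSO counts.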 As to conditions: primary human endothelial cells (HUVEC). A digest of the protocol: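 Morphology read by light microscopy serves as a background control for the multiplexed 3C assay in human umbilical vein endothelial cells, taken 24 h after dosing, with DMSO as the negative control and bidirectional curve fitting.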

Read-out in experiment [18]: Pselectin, SELP (gene 6403)
Kind of experiment: BSK_4H_Pselectin: BioMAP Diversity Plus: 4H Assay for Pselectin Biomarker Activity (AID 2283026). The settings on record: primary human endothelial cells (HUVEC); actives raise or lower the signal. The gist of the method: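 Endothelial primary cells (human umbilical vein) are dosed, incubated 24 h, and assayed for surface P-selectin by ELISA; responses in either direction are fitted relative to the DMSO negative control.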

Read-out in experiment [19]: Monokine induced gamma interferon (MIG), CXCL9 (gene 4283)
Put plainly: BSK_3C_MIG: BioMAP Diversity Plus: 3C Assay for Monokine induced gamma interferon (MIG) Biomarker Activity (AID 2283021). The settings on record: primary human endothelial cells (HUVEC); actives raise or lower the signal. A digest of the protocol: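 Endothelial primary cells (human umbilical vein) are dosed with test chemical in the 3C system. MIG levels are measured by ELISA at 24 h and fitted in both directions relative to DMSO.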

Chain of human Vitamin D Receptor (VDR), VDR (gene 7421) (P11473 whole entry, looked up, the tested form may be a part): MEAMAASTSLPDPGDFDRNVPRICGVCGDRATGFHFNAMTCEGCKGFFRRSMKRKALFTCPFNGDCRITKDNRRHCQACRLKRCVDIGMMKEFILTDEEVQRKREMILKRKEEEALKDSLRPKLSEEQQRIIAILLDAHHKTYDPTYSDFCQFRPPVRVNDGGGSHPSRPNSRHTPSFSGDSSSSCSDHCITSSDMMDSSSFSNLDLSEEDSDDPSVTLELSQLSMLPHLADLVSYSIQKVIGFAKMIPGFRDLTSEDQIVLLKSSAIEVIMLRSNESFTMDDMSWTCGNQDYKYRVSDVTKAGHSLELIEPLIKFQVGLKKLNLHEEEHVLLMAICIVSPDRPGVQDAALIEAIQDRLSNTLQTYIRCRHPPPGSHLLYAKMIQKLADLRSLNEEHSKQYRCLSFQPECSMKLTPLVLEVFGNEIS
Chain of human Retinoid X Receptor beta (RXRb), RXRB (gene 6257) (P28702 whole entry, looked up, the tested form may be a part): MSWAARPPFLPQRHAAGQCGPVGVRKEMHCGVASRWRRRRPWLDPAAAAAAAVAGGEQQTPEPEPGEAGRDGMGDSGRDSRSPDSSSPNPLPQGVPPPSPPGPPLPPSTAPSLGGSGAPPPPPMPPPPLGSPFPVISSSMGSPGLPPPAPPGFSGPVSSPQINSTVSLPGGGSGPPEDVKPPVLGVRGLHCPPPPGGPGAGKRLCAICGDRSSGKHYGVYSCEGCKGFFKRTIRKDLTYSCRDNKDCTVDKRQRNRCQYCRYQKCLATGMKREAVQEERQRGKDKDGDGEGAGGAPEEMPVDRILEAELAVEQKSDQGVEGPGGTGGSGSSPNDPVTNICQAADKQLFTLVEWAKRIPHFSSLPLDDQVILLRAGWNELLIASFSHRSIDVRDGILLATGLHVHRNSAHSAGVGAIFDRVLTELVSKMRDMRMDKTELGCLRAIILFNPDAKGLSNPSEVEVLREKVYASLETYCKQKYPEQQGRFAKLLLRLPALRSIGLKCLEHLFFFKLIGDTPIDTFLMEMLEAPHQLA
Chain of Retinoic acid receptor RXR-alpha (Homo sapiens) (P19793 whole entry, looked up, the tested form may be a part): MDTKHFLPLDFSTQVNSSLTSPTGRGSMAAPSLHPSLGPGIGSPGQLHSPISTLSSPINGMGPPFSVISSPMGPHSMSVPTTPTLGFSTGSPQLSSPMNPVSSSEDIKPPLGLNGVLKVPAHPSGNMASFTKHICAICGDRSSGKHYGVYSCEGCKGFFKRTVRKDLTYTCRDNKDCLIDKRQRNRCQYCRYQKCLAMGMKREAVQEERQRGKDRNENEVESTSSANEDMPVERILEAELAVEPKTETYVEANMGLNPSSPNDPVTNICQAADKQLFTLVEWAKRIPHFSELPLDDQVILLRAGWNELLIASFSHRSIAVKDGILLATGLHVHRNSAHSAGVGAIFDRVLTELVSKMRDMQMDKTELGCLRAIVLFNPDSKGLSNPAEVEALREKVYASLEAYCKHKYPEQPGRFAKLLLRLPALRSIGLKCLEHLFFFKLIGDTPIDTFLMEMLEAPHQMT
Chain of E-selectin (Homo sapiens) (P16581 whole entry, looked up): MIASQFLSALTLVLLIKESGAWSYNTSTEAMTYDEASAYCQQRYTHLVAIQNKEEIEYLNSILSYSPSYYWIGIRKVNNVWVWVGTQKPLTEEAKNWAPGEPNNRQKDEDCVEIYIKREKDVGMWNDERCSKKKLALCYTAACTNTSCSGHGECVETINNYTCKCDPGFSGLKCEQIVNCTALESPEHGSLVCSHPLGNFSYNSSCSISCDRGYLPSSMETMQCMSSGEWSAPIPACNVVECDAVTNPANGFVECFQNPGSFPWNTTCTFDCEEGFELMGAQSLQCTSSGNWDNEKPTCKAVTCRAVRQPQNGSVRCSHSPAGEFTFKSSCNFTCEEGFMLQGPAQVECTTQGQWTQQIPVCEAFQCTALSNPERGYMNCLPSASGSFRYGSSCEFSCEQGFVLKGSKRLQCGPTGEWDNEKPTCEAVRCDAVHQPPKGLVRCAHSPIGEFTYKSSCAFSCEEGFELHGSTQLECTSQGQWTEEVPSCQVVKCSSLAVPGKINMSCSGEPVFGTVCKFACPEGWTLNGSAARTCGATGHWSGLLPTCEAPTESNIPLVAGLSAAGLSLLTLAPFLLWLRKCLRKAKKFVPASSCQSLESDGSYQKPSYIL

On to `O=S(=O)(O)C(F)(F)C(F)(F)C(F)(F)C(F)(F)C(F)(F)C(F)(F)C(F)(F)C(F)(F)C(F)(F)C(F)(F)F`, for which the result in experiment [1], in experiment [2], in [3], in [4], in [6] and in [7] was inactive. The outcome in experiment [8], in experiment [10], in [11], in [13] and in [14] was inactive. Moreover, the AC50 (as a rule, the concentration at which the activity in the assay is half-maximal) in experiment [4] is 10.2 µM (active); in experiment [5] it was 13.3 µM (active) and 10.6 µM (active); in [9] it was 18.5 µM (active) and 14.5 µM (active); in [10], 3.54 µM (active); in [12] it was 12.9 µM (active) and 10.8 µM (active).
For the compound `O=C1C=CC(=O)N1c1cccc(N2C(=O)C=CC2=O)c1`, the compound was called inactive in experiment [1], in experiment [2], in experiment [3] and in experiment [15].
For `COC(O)c1ccccc1` (configuration not stated), the compound was classed as inactive in experiment [1], in [2], in experiment [15] and in experiment [16].
On to `O=C(NO)c1ccccc1`, for which the compound was classed as inactive in experiment [1], in experiment [2], in [4], in [5], in experiment [6] and in experiment [7]. The result in experiment [8], in [16], in experiment [9], in [10], in experiment [17] and in experiment [18] was inactive. Also, the result in [11], in [12], in experiment [13] and in experiment [14] was inactive.
For the compound `CCOC=O`, the call in experiment [1] and in [2] was inactive. In addition, the AC50 in experiment [3] is 6.71 µM (active).
Turning to `CC[N+](CC)(CC)Cc1ccccc1`, the compound was called inactive in experiment [1], in [2], in experiment [3], in experiment [4], in experiment [5] and in experiment [6]. Moreover, the outcome in [7], in [8], in [19], in experiment [9], in experiment [10] and in experiment [17] was inactive. Further, the result in experiment [11], in experiment [12], in experiment [13] and in [14] was inactive.
As for `O=c1cc(-c2ccccc2)oc2ccc3ccccc3c12`, the outcome in experiment [1], in experiment [2], in [3], in experiment [15] and in experiment [16] was inactive.
As for `CC1CCC(CO)CC1` (configuration not stated), the call in experiment [1], in experiment [2] and in experiment [16] was inactive.
In the case of `COCC1CCC(CO)CC1` (configuration not stated), the outcome in experiment [1] and in experiment [3] was inactive.
As for `NC(=NCCCCCCN=C(N)/N=C(\N)Nc1ccc(Cl)cc1)/N=C(\N)Nc1ccc(Cl)cc1`, the result in experiment [1], in experiment [2] and in experiment [15] was inactive. For the same compound, the AC50 in experiment [15] is 8.56 µM (active) and 6.83 µM (active); in [4], 7.27 µM (active); in experiment [5], 4.74 µM (active); in experiment [6] it was 5.59 µM (active); in [7], 1.47 µM (active); in experiment [8], 3.88 µM (active). Also, the AC50 in experiment [9] is 4.85 µM (active); in [10], 3.14 µM (active); in experiment [11] it was 4.85 µM (active); in experiment [12], 4.74 µM (active); in [13], 6.15 µM (active); in experiment [14], 4.47 µM (active).
Regarding `CC(C)(C)C1CCCCC1O` (configuration not stated), the compound was classed as inactive in [1], in [2] and in experiment [15].
